# Assay outcomes as filed in PubChem BioAssay.
# TDP1 cell CPT: qHTS for Inhibitors of human tyrosyl-DNA phosphodiesterase 1 (TDP1): qHTS in cells in presence of CPT. hit rate 12% among 420,000. Potency, µM (highest dose often 46.2 µM), for inactives: top-dose activity change, negative = growth inhibition, hits mostly inhibitors. chicken DT40 Tdp1-/-;hTDP1 cells + 20 nM CPT, ATP luminescence, 48 h. AID 686979, 2013; further: potency means the concentration at half of the fitted maximal effect; nearly all actives have a fitted effect of over 55% in size
#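 Chicken DT40 Tdp1-/- cells stably complemented with human TDP1 were seeded at 400 cells/well in medium containing 20 nM camptothecin, exposed to pin-transferred compounds, and grown at 37 °C for at least 48 hr. Viability was read as ATP luminescence.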
# IL1B secr inh: qHTS for Inhibitors of Inflammasome Signaling: IL-1-beta AlphaLISA Primary Screen; THP-1 LPS/ATP IL-1B secretion, AlphaLISA, 16 h; hits give low values; activity change, % at 57.5 µM; hit rate 4.7% among 360,000; AID 743279, 2014; in the data active means activity change below about -50%; inconclusive means mostly about -30% to -49%
#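 Secreted IL-1B measured by AlphaLISA bead assay after 16 h compound exposure of THP-1 cells; compounds (final up to 57.5 uM) added 1 h before LPS (250 ng/mL) and ATP (1.25 mM) stimulation; lower signal means less secretion.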
# TDP1 cell noCPT: qHTS for Inhibitors of human tyrosyl-DNA phosphodiesterase 1 (TDP1): qHTS in cells in absence of CPT; hit rate 15% among 420,000; Potency, µM (titrated, usually from 46.2 µM), inactives show at the highest dose activity change, negative = growth inhibition, usual class: inhibitors; DT40 Tdp1-/- hTDP1 cells, no CPT, ATP luminescence, 48 h; AID 686978, 2013; further: potency means the concentration at half of the fitted maximal effect; nearly all actives have a fitted effect of over 55% in size
#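 Seeded 400 DT40-hTDP1 cells/well (vehicle DMSO, no 20 nM CPT); pinned compounds; ≥48 hr at 37 °C; CellTiter-Glo luminescence as viability measure.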
# HT1080 IDH1KD tx: qHTS for induction of synthetic lethality in tumor cells producing 2HG: qHTS for the HT-1080-IDH1KD cell line; Potency, µM (series often up to 46.1 µM), for inactives: top-dose activity, negative = toxicity, usual class: cytotoxic; hit rate 2% among 360,000; HT-1080 IDH1 knockdown viability, ATP luminescence, 48 h; AID 686971, 2013;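 further: potency means the concentration at half of the fitted maximal effect; 0% = DMSO wells and -100% = cell-free medium wells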
#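 IDH1KD HT-1080 cells, 750/well, RPMI + 5% FBS; compound pinned after 2 h settling; 48 h, 37 °C; CellTiter-Glo luminescence; % activity normalised to DMSO and no-cell wells; curves fitted, classed by r2 and efficacy.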
# HT1080-NT tox: qHTS for induction of synthetic lethality in tumor cells producing 2HG: qHTS for the HT-1080-NT fibrosarcoma cell line. HT-1080-NT fibrosarcoma viability, CellTiter-Glo ATP luminescence, 48 h. Potency, µM (titrated, usually from 46.1 µM), for inactives: at the top dose activity, negative = less viability, actives largely listed as cytotoxic. hit rate 1.6% among 360,000;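 further: NT is the 2HG producing partner of a matched IDH1 knockdown line; potency means the concentration at half of the fitted maximal effect; 0% = DMSO-treated cells and -100% = media-only wells without cells; nearly all actives have a fitted effect of over 55% in size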
#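 A 48-hour cytotoxicity screen used HT-1080-NT cells plated 2 hours before compound delivery. ATP-based CellTiter-Glo luminescence measured viability, normalized to DMSO and no-cell controls.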
# * hit, by the source's call; ? = inconclusive; . = no result given; [ ] = dose if it differs, or a comment. A selection: hits, their analogues and other compounds. The true share with any hit is near 19%. Unless noted, the call rests on the fitted dose curve; in most records, active means well fitted curve in the direction sought with a large enough effect; inconclusive means small, poorly fitted or top-dose-only effect, or another doubt; inactive means no such curve, though single readings can be large; an effect the other way counts as inactive or inconclusive. Unless noted, on the % scale 0 is the no-effect control and ±100 the full control effect.
SMILES,TDP1 cell CPT,IL1B secr inh,TDP1 cell noCPT,HT1080 IDH1KD tx,HT1080-NT tox
Cc1cccc(CNc2ccc(C(CC(N)=O)NC(=O)c3ccccc3)cc2[N+](=O)[O-])c1 (stereo not drawn),?,-10.2,?,-1.2%,-1.4%
Cc1ccccc1C(=O)N1CCC1(C)C(=O)NC(C)C (stereo not drawn),-24.6%,0.6,-7.9%,6.1%,10.7%
CCOC(=O)c1ccc(-c2ccc(-c3cc(=O)oc4cc(OC)c(OC)c(OC)c34)cc2)cc1,18.4µM*,5.6,18.4µM*,5.5%,10.2%
CCOC(=O)c1cnc(SCC(=O)Nc2ccc(N3CCOCC3)c(Cl)c2)nc1N,?,-8.5,12.6µM*,0.7%,8.0%
COc1cc(Nc2nc(SCc3ccccc3F)nc3ccccc23)cc(OC)c1,?,.,18.4µM*,.,.
NC(=Nc1c([N+](=O)[O-])cnc2ccccc12)N1CCOCC1,-20.2%,0.0,-8.9%,6.3%,7.2%
c1cc(CNc2ccc3c(c2)OCO3)ccn1,-22.5%,-3.5,-15.3%,5.2%,8.1%
O=C(NC1CCCC1)N[C@@H]1CC[C@@H](CC(=O)N2CCOCC2)O[C@@H]1CO,1.6%,24.4,8.8%,23.6%,26.5%
CC(C)CCN1CCC[C@]2(N[C@H](c3ccccc3)[C@@H]3C(=O)N(Cc4ccccc4)C(=O)[C@@H]32)C1=O,-29.8%,8.3,?,15.4%,2.9%
COc1ccc2nc(NC(=O)c3ccc([N+](=O)[O-])o3)sc2c1,23.1µM*,-87.9*,13µM*,18.4µM*,?
COc1ccc(-n2c(-c3ccc(C)cc3)cc3c2CC(C)(C)CC3=O)cc1Cl,-15.6%,.,5.1%,.,.
CCS(=O)(=O)c1nc(S(=O)(=O)c2ccc(C)cc2)c(NCc2ccccc2Cl)s1,16.4µM*,.,10.3µM*,.,.
COc1cc(NC(=S)NC(=O)c2ccc(C)cc2C)ccc1NC(=O)c1cccs1,?,25.5,?,12.1%,9.8%
C=CC[C@@H](CC(=O)N[C@@H](CO)Cc1ccccc1)C(=O)N[C@H](COC(=O)[C@@H](CC=C)CC(=O)OC(C)(C)C)Cc1ccccc1,13µM*,8.8,20.6µM*,0.4%,-3.1%
COc1cc(=O)n2c(c1C(=O)NCc1ccco1)CCN(Cc1c(F)cccc1F)CC2,-7.0%,.,-7.2%,.,.
COc1ccc(NC(=O)CN2CCN(CC(=O)Nc3ccccc3F)CC2)c(OC)c1,23.1µM*,-11.6,?,3.9%,7.3%
COCCNC(=O)CCc1c(C)nc2c(c(C)nn2-c2ccc(C)c(C)c2)c1C,?,-7.9,16.4µM*,-0.9%,2.5%
Cn1c(=S)c2[nH]c(SCCC(C)(C)C)nc2n(C)c1=O,1.46µM*,0.0,1.03µM*,-21.7%,-3.2%
CCOC(=O)c1c(-c2ccc(OC)cc2)csc1NC(=O)CNCc1ccco1,?,-13.4,?,5.4%,4.1%
Nc1ncnc2c1ncn2[C@@H]1O[C@H](CNCc2cccc(C#Cc3ccccc3)c2)[C@@H](O)[C@H]1O,14.6µM*,-4.0,?,-0.8%,-0.6%
CC(OC(=O)CNC(=O)c1ccc2ccccc2c1)C(=O)NC1CCCCC1C (stereo not drawn),-15.3%,-4.3,-23.3%,8.7%,0.0%
Cc1cc(N/N=C/c2ccc(N(C)C)cc2)c2ccccc2n1,0.7%,-15.0,?,-4.9%,2.4%
CCN1C(=NCc2cccc(Cl)c2)N[C@@H](c2cccc(C(F)(F)F)c2)C(C(=O)OC)=C1C,11.2µM*,.,?,.,.
COc1cccc(-c2cc(C(F)(F)F)nc(-n3cc(Cl)cn3)n2)c1,?,.,16.4µM*,23.3%,21.9%
CC(=O)N1c2ccc(S(=O)(=O)NCCc3cccc(C)c3)cc2CC1C (stereo not drawn),14.6µM*,.,14.6µM*,.,.
SMILES,TDP1 cell CPT,IL1B secr inh,TDP1 cell noCPT,HT1080 IDH1KD tx,HT1080-NT tox
Cc1c(CCO)sc[n+]1CCc1ccccc1,?,.,6.8%,.,.
O=C(NCC1CCCO1)c1onc(CSc2cccc3ccccc23)c1C(=O)O (stereo not drawn),-10.2%,65.2,-5.5%,-4.5%,-3.0%
Cc1nn(C(=O)c2ccccc2)c(C)c1Sc1ccc(Cl)cc1,?,.,8.2µM*,.,.
CCOc1ccc(NC(=O)c2ccccc2OCC(=O)c2ccccc2)cc1,23.1µM*,-9.7,16.4µM*,-2.5%,-6.4%
CCOc1ccccc1C(=O)Nc1ccsc1C(=O)OC,4.11µM*,-3.3,3.66µM*,?,?
O=C(COC(=O)c1ccc(F)cc1F)NC1CC1,12.0%,-6.3,0.8%,25.6%,-1.6%
COc1ccc(OC)c(CNC(=O)C2CCC(=O)N(CCCN3CCCC3=O)C2)c1 (stereo not drawn),?,-10.2,-0.7%,2.4%,-2.3%
O=C(CCC(=O)OCC(=O)c1ccc(C(F)(F)F)cc1)OCC(=O)c1ccc(C(F)(F)F)cc1,9.2%,12.9,3.4%,8.4%,3.2%
CCc1nnc(NC(=O)c2ccc(S(=O)(=O)N(C)c3ccccc3)cc2)o1,11.6µM*,33.9,4.61µM*,?,-29.6%
O=C(NC1CCCCC1)C(c1ccccc1F)n1c(=O)c(-c2ccco2)nc2ccccc21 (stereo not drawn),?,-2.8,16.4µM*,-2.0%,-8.3%
CC(=O)c1cccc(NC(=O)C2CCCN(S(C)(=O)=O)C2)c1 (stereo not drawn),-0.3%,-12.2,-5.6%,0.0%,3.7%
CCOC(=O)c1c(-c2ccc(OC)cc2)csc1NC(=O)C1CCCO1 (stereo not drawn),?,-20.1,?,-0.3%,-1.8%
Cc1ccc(C)c(CN2C(=O)CSc3ccc(C(=O)NCCc4ccc(Cl)cc4)cc32)c1,8.2µM*,.,?,.,.
O=C(NCCc1ccccc1)c1ccccc1NC(=O)C1CC=CCC1C(=O)O (stereo not drawn),14.6µM*,31.8,16.4µM*,1.3%,-1.1%
CCN(CC)c1ccc(C(=O)NCc2ccc3c(c2)CCN3C(C)=O)cc1,-3.0%,.,-20.6%,.,.
